Test results: PubChem BioAssay (NCATS)
Inconclusive results are not listed. The source made the active and inactive calls. Unless noted, the call rests on the fitted dose curve; in most records, active means well fitted curve in the direction sought with a large enough effect; inconclusive means small, poorly fitted or top-dose-only effect, or another doubt; inactive means no such curve, though single readings can be large; an effect the other way counts as inactive or inconclusive.

Assays:
[1] = Primary qHTS for inhibitors of La Crosse Virus (LACV) - induced cell death in SH-SY5Y cells (AID 1508616);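 further: top concentration of the series differs between compounds; 0% = infected DMSO wells and 100% = uninfected DMSO wells; higher means more rescue of cells from virus-induced death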
Method in brief: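 SH-SY5Y cells (6000/well) plated 24 h, then given compounds by pin transfer and LACV at 0.01 MOI for 6 days at 37C. Viability measured by ATPLite luminescence, normalized to infected DMSO and uninfected DMSO.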

[2] = target: Calcium and integrin-binding protein 1 (Homo sapiens) (UniProt Q99828); experiment: Primary qHTS for Identification of Calcium Integrin Binding Protein 1 (CIB1) Competitor (AID 1508620);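 further: GST tagged CIB1 binding a fluorescein labelled alphaIIb integrin peptide tracer; top concentration of the series differs between compounds; on the % scale 0 is the no-effect control and ±100 the full control effect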
Method in brief: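 Fluorescence polarization competition: GST-tagged CIB1 (1 uM final) preincubated with compound 15 min at room temperature, then FITC-labelled alphaIIb peptide (100 nM final) added. After 15 min at room temperature, polarization read at Ex 480/Em 540.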

[3] = Primary qHTS for small molecule stabilizers of the endoplasmic reticulum resident proteome: Secreted ER Calcium Modulated Protein (SERCaMP) assay (AID 1508630); further: on the % scale 0 is the no-effect control and ±100 the full control effect
Method in brief: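 GLuc-SERCaMP-expressing SH-SY5Y cells, pretreated 16 h with compound, are challenged with thapsigargin to empty ER calcium stores; after 4 h, coelenterazine is added directly to the medium and luminescence is imaged.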

[4] = A High-Content qHTS Against Drug Library for the Identification of Small Molecules that Inhibit DYT1 Early Onset Primary Dystonia-Associated Cell Pathology (AID 1645839; calls by dose curve)
Method in brief: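 Flp-In T-REx 293 cells with tetracycline-inducible EGFP-delE hTOR1A (WT EGFP-hTOR1A as reference), 800 cells/well; compound added with tetracycline, 48 h at 37 C. Fixed, permeabilized cells imaged; %pathology (punctate TorsinA) primary, cell count counterscreen.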

[5] = target: Cytochrome P450 2D6 (Homo sapiens) (UniProt P10635); experiment: Cytochrome P450 family 2 subfamily D member 6 (CYP2D6) small molecule antagonists: luciferase biochemical (cell-free) qHTS assay (AID 1645840; active means well fitted curve in the direction sought with a large enough effect in the repeat runs; an effect the other way counts as inactive or inconclusive; further: nearly all actives have a fitted effect of over 55% in size; further: potency means the concentration at half of the fitted maximal effect; on activity change, negative = inhibition: on the % scale 0 is the no-effect control and ±100 the full control effect)
Method in brief: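 P450-Glo luminescent screen: recombinant CYP2D6 enzyme–proluciferin substrate mix preincubated with compound 10 min at room temperature, then NADPH regeneration added for 1 h at room temperature. Detection reagent added for 20 min; luciferin light read as relative luminescence units.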

[6] = target: Cytochrome P450 2C9 (Homo sapiens) (UniProt P11712); experiment: Cytochrome P450 family 2 subfamily C member 9 (CYP2C9) small molecule antagonists: luciferase biochemical (cell-free) qHTS assay (AID 1645842; active means well fitted curve in the direction sought with a large enough effect in the repeat runs; an effect the other way counts as inactive or inconclusive; further: on the % scale 0 is the no-effect control and ±100 the full control effect; nearly all actives have a fitted effect of over 55% in size)
Method in brief: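 Luminescence, after 20 min with luciferin detection reagent, reflected CYP2C9 turnover during a 1 h NADPH-driven reaction at 37C. Enzyme-substrate mix contained 0.4% bovine serum albumin and was preincubated with compound 10 min at room temperature.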

[7] = Cytotoxicity counterscreen for inhibitors of SARS-CoV-2 cell entry (AID 1645845; calls by dose curve; further: nearly all actives have a fitted effect of over 50% in size)
Method in brief: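 HEK293-ACE2 cells (Expi293F stably expressing human ACE2) seeded overnight, then compound for 1 h plus 48 h at 37C. Viability as ATP content by luminescence; normalized to wells with cells and media-only wells.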

[8] = Primary qHTS to identify inhibitors of SARS-CoV-2 cell entry (AID 1645846; calls by dose curve; further: nearly all actives have a fitted effect of over 45% in size); conditions: activity change, negative = inhibition: at 57.1 µM (top of the series) unless noted
Method in brief: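 HEK293 cells stably expressing human ACE2, pre-treated 1 h with compound, then infected with MLV particles pseudotyped with Wuhan-Hu-1 spike (C-terminal 19-aa truncation). Luciferase luminescence after 48 h at 37 °C, normalised to spike PP and bald PP.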

[9] = Primary qHTS for inhibitors of nuclear receptor binding SET domain protein 2 (NSD2) in an isogenic RCH-ACV NSD2 p.E1099K mutant (9B) (AID 1645876); further: nearly all actives have a fitted effect of over 70% in size; further: potency means the concentration at half of the fitted maximal effect
[10] = Primary qHTS for inhibitors of nuclear receptor binding SET domain protein 2 (NSD2) in an RCH-ACV wild type WT cells (2C) (AID 1645877); further: nearly all actives have a fitted effect of over 70% in size; further: potency means the concentration at half of the fitted maximal effect
[11] = target: Calcium and integrin-binding protein 1 (Homo sapiens) (UniProt Q99828); experiment: Confirmatory qHTS for Identification of Calcium Integrin Binding Protein 1 (CIB1) Competitor (AID 1508617); further: potency means the concentration at half of the fitted maximal effect; nearly all actives have a fitted effect of over 65% in size
Method in brief: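 Confirmatory qHTS measures displacement of a FITC-alphaIIb peptide (100 nM) from CIB1-GST (1 uM) by fluorescence polarization. Calcium-containing HEPES buffer, pH 7.4; two 15 min room-temperature incubations.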

[12] = target: N-terminal Xaa-Pro-Lys N-methyltransferase 1 (Homo sapiens) (UniProt Q9BV86); experiment: Confirmatory qHTS for Inhibitors of N-terminal methyltransferase 1 (NTMT1): MTaseGlo Assay (AID 1645874);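 further: luminescence from SAH made as NTMT1 methylates SPKRIA peptide using SAM; 0% = DMSO control and -100% = no-enzyme control; nearly all actives have a fitted effect of over 65% in size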
Method in brief: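 Preincubation of NTMT1 (125 nM) plus SAM (100 uM) with test compounds lasted 15 min; methylation of 1 uM SPKRIA then proceeded 30 min in the dark at room temperature. Luciferase signal reported SAH produced.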

[13] = Counterscreen qHTS for small molecule stabilizers of the endoplasmic reticulum resident proteome: GLuc-NoTag assay (AID 1508627);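 further: SH-SY5Y cells given compound then 100 nM thapsigargin to empty ER calcium; 0% = thapsigargin alone and -100% = DMSO vehicle control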
Method in brief: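 SH-SY5Y cells stably expressing constitutively secreted GLuc without SERCaMP tag, exposed to compound for 19 hr, then to 100 nM thapsigargin for 4 hr at 37C. Medium luciferase was read by coelenterazine luminescence without lysis.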

[14] = Confirmatory qHTS for small molecule stabilizers of the endoplasmic reticulum resident proteome: Secreted ER Calcium Modulated Protein (SERCaMP) assay (AID 1508628); further: nearly all actives have a fitted effect of over 40% in size; further: potency means the concentration at half of the fitted maximal effect
Method in brief: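 SH-SY5Y cells stably expressing GLuc-SERCaMP, treated 16 h with compound (primary 1.53, 7.67, 38.3 uM; confirmation 11 concentrations, up to 76.6 uM), then 100 nM thapsigargin for 4 h. Secreted Gaussia luciferase in medium read by coelenterazine luminescence.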

[15] = Cell Viability qHTS for small molecule stabilizers of the endoplasmic reticulum resident proteome (AID 1508629); conditions: cell viability counter-screen, 100 nM thapsigargin for final 4 h;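 further: compound exposure about 46 h in total before the viability read; on the % scale 0 is the no-effect control and ±100 the full control effect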
Description: Assay Provider: Brandon K. Harvey Ph.D.
National Institute on Drug Abuse, National Institutes of Health, Baltimore, MD
Endoplasmic reticulum (ER) dysregulation is associated with human pathologies including neurodegenerative, cardiovascular, muscular, and diabetic conditions. Maintenance of ER calcium is critical for functions of the ER and its depletion can lead to loss of ER resident proteins, in a process termed exodosis. Therapeutic compounds capable of attenuating the redistribution of ER proteins under pathological conditions may slow or stop disease progression. To identify such compounds, we performed a quantitative high-throughput screen (qHTS) using the SERCaMP assay, which monitors secretion of ER resident proteins triggered by calcium depletion.
SERCaMP was initially developed as a reporter of ER calcium homeostasis using a Gaussia luciferase with a modified signal peptide and carboxy-terminus (GLuc-SERCaMP), modifications that confer secretion of the reporter in response to ER calcium depletion (Henderson et al., 2014). The assay was used to screen 9,501 compounds, including a collection of drugs approved by the FDA (US), EMA (EU), NHI (Japan), and HC (Canada) regulatory agencies (Huang et al., 2011). Since the SERCaMP reporter reflects the exodosis phenomenon (Trychta et al., 2018a), compounds identified in the screen have the potential to prevent exodosis by different mechanisms such as stabilizing ER calcium or augmenting ERS retrieval.
1. Henderson, M.J., Wires, E.S., Trychta, K.A., Richie, C.T., and Harvey, B.K. (2014). SERCaMP: a carboxy-terminal protein modification that enables monitoring of ER calcium homeostasis. Mol Biol Cell 25, 2828-2839.
2. Huang, R., Southall, N., Wang, Y., Yasgar, A., Shinn, P., Jadhav, A., Nguyen, D.T., and Austin, C.P. (2011). The NCGC pharmaceutical collection: a comprehensive resource of clinically approved drugs enabling repurposing and chemical genomics. Sci Transl Med 3, 80ps16.
3. Trychta, K.A., Back, S., Henderson, M.J., and Harvey, B.K. (2018a). KDEL Receptors Are Differentially Regulated to Maintain the ER Proteome under Calcium Deficiency. Cell Rep 25, 1829-1840 e1826.
SEQUENCE No. (1, 2, 3, etc.); […] (e.g., Cells, Incubation, Reagent, etc.); VALUE and DESCRIPTION.
1; Reagent; 5 uL; 1000 SH-SY5Y cells per wells
3; Compound; 23 nL; Control inhibitor / compound library
5; Reagent; 100 nM; Thapsigargin
7; Reagent; 5 uL; CellTiter-Glo (Promega)
8; Time; 10 min; room temperature
9; Detection; Luminescence; ViewLux imaging system
NOTES (numbers refer to sequence above)
1; SH-SY5Y human neuroblastoma cells stably expressing GLuc-SERCaMP (SH-SY5Y-GLuc-ASARTDL) cells were seeded in 1,536 well white tissue culture treated plates (Corning, Cat# 7464) in DMEM-high glucose-sodium pyruvate (ThermoFisher Scientific, Cat #10569) supplemented with 10% bovine growth serum (Hyclone), 10 U/ml penicillin (Gibco), 10 ug/ml streptomycin (Gibco), and 20 mM HEPES.
2; Assay plates were incubated for 5 hr at 37C in a humidified incubator containing 5% CO2.
3; qHTS libraries (23 nl, final concentrations of 1.53 uM, 7.67 uM, 38.3 uM) or controls (neutral control: DMSO, positive control: dantrolene) were added using a Kalypsis pin-tool Robotic System equipped with 1536 pinheads.
4; Cells were then incubated for 42 hours at 37C, 5% CO2.
5; Thapsigargin was added at 100 nM to deplete ER calcium stores.
6; Cells were incubated for 4 hr (37C, 5% CO2).
7; Cell viability was measured using the CellTiter-Glo Luminescent Cell Viability Assay (Promega). Briefly, an equal volume of reagent was added to each well. Plates were rotated for 2 min.
8; Assay plates were incubated for 10 min at room temperature.
9; Luminescence was measured using a ViewLux CCD imaging system (Perkin Elmer) equipped with clear filters.

Sequence of Cytochrome P450 2D6 (Homo sapiens) (P10635 whole entry, looked up): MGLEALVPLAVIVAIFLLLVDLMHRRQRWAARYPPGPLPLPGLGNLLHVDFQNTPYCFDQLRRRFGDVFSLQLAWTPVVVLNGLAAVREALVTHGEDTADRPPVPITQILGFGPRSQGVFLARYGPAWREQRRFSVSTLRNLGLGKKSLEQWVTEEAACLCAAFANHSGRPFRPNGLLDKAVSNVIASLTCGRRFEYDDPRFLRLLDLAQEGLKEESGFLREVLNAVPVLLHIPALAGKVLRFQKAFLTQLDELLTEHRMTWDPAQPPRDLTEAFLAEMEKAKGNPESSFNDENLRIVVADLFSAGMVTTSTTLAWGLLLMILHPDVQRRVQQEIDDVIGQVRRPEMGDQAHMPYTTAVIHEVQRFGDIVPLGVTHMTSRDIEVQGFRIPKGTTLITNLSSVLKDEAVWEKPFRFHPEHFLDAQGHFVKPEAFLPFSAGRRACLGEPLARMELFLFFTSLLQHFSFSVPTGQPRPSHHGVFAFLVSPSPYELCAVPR
Sequence of Calcium and integrin-binding protein 1 (Homo sapiens) (Q99828 whole entry, looked up): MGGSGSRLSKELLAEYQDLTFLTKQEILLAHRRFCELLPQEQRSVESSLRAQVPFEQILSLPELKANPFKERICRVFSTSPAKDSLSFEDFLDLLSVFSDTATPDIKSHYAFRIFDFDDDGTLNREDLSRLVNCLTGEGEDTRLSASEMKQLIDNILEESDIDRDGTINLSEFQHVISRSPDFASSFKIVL
Sequence of Cytochrome P450 2C9 (Homo sapiens) (P11712 whole entry, looked up): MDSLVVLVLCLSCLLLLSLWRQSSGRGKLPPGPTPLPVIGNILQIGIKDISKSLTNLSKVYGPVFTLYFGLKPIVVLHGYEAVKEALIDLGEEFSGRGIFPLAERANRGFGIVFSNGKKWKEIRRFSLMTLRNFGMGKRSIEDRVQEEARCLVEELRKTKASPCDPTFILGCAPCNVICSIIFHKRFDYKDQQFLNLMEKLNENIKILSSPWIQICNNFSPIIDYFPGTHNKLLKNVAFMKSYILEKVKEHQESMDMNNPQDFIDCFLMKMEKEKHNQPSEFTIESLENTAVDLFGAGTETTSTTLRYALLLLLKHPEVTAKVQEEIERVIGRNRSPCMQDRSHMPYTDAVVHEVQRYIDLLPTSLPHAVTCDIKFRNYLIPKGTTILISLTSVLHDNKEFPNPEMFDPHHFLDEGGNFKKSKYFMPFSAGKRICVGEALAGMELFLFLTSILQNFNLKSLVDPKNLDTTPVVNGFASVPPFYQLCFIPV
Sequence of N-terminal Xaa-Pro-Lys N-methyltransferase 1 (Homo sapiens) (Q9BV86 whole entry, looked up): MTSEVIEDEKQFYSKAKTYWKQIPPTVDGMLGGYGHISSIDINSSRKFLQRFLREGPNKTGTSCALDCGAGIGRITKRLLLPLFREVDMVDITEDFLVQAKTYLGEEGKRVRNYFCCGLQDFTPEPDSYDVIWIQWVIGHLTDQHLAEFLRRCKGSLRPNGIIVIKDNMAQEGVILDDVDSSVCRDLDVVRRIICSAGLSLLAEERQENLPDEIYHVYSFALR

CC(C)(O)C(Cl)(Cl)Cl
inactive: outcome [1] | Potency [2] | outcome [3] | outcome [4] | Potency [5] | Potency [6] | Potency [7] | Potency [8] | Potency [9] | Potency [10]

CN(C)CCc1c[nH]c2cccc(O)c12
active: Potency [11] 126 µM | Potency [5] 12.5 µM
inactive: outcome [1] | outcome [3] | outcome [4] | Potency [6] | Potency [12]

c1cc2c(c(N3CCNCC3)c1)OCCO2
inactive: outcome [1] | Potency [2] | Potency [13] | Potency [14] | max response [15] 5.26% | outcome [4] | Potency [5] | Potency [6]

Oc1ccc2[nH]cc(CCCCN3CC=C(c4ccccc4)CC3)c2c1
inactive: outcome [1] | Potency [2] | Potency [13]
active: Potency [14] 12.6 µM | Potency [5] 0.195 µM | Potency [9] 7.5 µM | Potency [10] 7.5 µM

O=C(O)Cc1ccccc1
active: Potency [5] 15.5 µM
inactive: outcome [1] | Potency [2] | outcome [3] | outcome [4] | Potency [6] | Potency [7] | Potency [8] | Potency [9] | Potency [10]
